# Where “and” joins values, the source holds several entries; their conditions need not be identical. Equal entries are not always repeated. Calls of active or inactive are those of the source. Unless noted, no stated cut-off is given here; in the data, active means parasite load remaining mostly below about 12% (no sharp cut-off); inactive means mostly above about 10%. Bridge positions count the residues as written; N and C are the ends. Square brackets hold non-standard residues; d marks the D form. Peptide text beside a SMILES is read from it. * marks the point of attachment. Heptanoyl(6-Me) = CC(C)CCCCC(=O)*; Dab = NCC[CH](N)C(=O)O
# Assays:
# [1] = liver-stage malaria parasite growth inhibition, primary screen, cell-based, HepG2, luciferase luminescence, HepG2 viability (AID 624349);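 further: 100% = mean of DMSO negative control wells on the same plate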; conditions: P. berghei liver stage in HepG2, luciferase luminescence, concentration not given here; parasite load remaining: stronger effect = lower value; viability: measured here: HepG2 viability without parasites
# [2] = differential killing of epithelial or mesenchymal cells, primary screen, imaging, PC-3E GFP, TEM4-18 mCherry, co-culture (AID 1345086;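 active means compounds killing one labelled cell type while sparing the other, by normalised counts and ratio limits, not self-fluorescent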;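 on all read-outs here: cells exposed to compound for 72 h before imaging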;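 on red/green cell ratio (normalised): normalised mesenchymal count divided by normalised epithelial count so high means epithelial killing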); conditions: imaging cell counts, at 1 µM; for red/green cell ratio (normalised): actives lie on both sides, counts scaled to control wells, 1 = unselective
# [3] = sensitizers of A549 cells to miR-34 induction, primary screen, imaging, A549 dox-inducible miR-34, nuclei and caspase counts (AID 1347080;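 active means compounds whose cell count with miR-34 switched on is under 0.7 times the count with it off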); conditions: A549 miR-34 inducible, Hoechst nuclei count, 48 h
# [4] = measured here: epithelial PC-3E GFP cell survival
# [5] = measured here: mesenchymal TEM4-18 mCherry cell survival
# [6] = stronger effect = lower value, cell number ratio, induced over uninduced
# [7] = measured here: relative caspase fold change +Dox/-Dox
# [8] = measured here: total cells with miR-34 induction, stronger effect = lower value
# [9] = measured here: total cells without miR-34 induction
SMILES,parasite load remaining [1],viability [1],red/green cell ratio (normalised) [2],"normalised cell number [2, 4]","normalised cell number [2, 5]","fold change [3, 6]","fold change [3, 7]","cell count [3, 8]","cell count [3, 9]"
CCCC[C@@H](CC)COC(=O)c1ccccc1O,49.2% (inactive),118%,0.88 (inactive),1.19,1.04,0.858 (inactive),1.6,11400,13300
CC1=C(C(=O)O)N2C(=O)[C@@H](NC(=O)[C@H](N)C3=CCC=CC3)C2SC1 (stereo partly specified),74.8% (inactive) and 68.7% (inactive),77.3% and 102%,1 (inactive),1.13,1.14,0.89 (inactive),4.9,11000,12400
Cc1nc(N)cc(C[n+]2csc(CCO)c2C)n1,58.2% (inactive),97.3%,0.91 (inactive),0.96,0.87,0.946 (inactive),4.78,12800,13500
CC(C)CCCC(C)[C@H]1CCC2C3CC=C4C[C@@H](O)CC[C@]4(C)C3CC[C@@]21C (stereo partly specified),39.9% (inactive),101%,1.04 (inactive),1.14,1.19,0.96 (inactive),2.49,12300,12900
CCC(C)C1NC(=O)C(CCN)NC(=O)C(NC(=O)C(CCN)NC(=O)C(NC(=O)C(CCN)NC(=O)CCCCC(C)C)C(C)O)CCNC(=O)C(C(C)O)NC(=O)C(CCN)NC(=O)C(CCN)NC(=O)C(C(C)CC)NC1=O (stereo unspecified) ({Heptanoyl(6-Me)}-[Dab]T[Dab][Dab][Dab]II[Dab][Dab]T; lactam 4-C; configuration not given here),49.5% (inactive),98.1%,0.79 (inactive),1.14,0.9,0.901 (inactive),3.33,12400,13800
OC[C@@H](O)C(O[C@@H]1O[C@H](CO)[C@H](O)[C@H](O)[C@H]1O)[C@H](O)[C@@H](O)CO (stereo partly specified),63.4% (inactive),99.9%,1.21 (inactive),0.87,1.06,0.87 (inactive),4.32,11300,13000
CC(C)C1CCC(C(=O)N[C@@H](Cc2ccccc2)C(=O)O)CC1 (stereo partly specified),74.2% (inactive) and 53.3% (inactive),105% and 113%,0.92 (inactive),1.14,1.05,0.867 (inactive),4.55,11100,12800
CCOC(=O)C(C)(N)Cc1ccc(O)c(O)c1 (stereo unspecified),15% (inactive),103%,1.25 (inactive),0.9,1.12,0.926 (inactive),3.34,12200,13200
CC(=O)Nc1ccc(S(=O)(=O)Nc2onc(C)c2C)cc1,53.8% (inactive),98%,0.94 (inactive),1,0.93,0.897 (inactive),5,11800,13200
CO/N=C(\C(=O)NC1C(=O)N2C(C(=O)OCOC(=O)C(C)(C)C)=C(/C=C\c3scnc3C)CSC12)c1csc(N)n1 (stereo unspecified),101% (inactive) and 42.8% (inactive),81.5% and 105%,0.92 (inactive),1.21,1.12,0.904 (inactive),4.33,11600,12800
CCCCCCCCCCCCCCCC(=O)O[C@@H]1[C@@H](O)[C@@H](O)C([C@H](NC(=O)[C@@H]2C[C@@H](CCC)CN2C)[C@H](C)Cl)O[C@@H]1SC (stereo partly specified),57.3% (inactive),113%,0.93 (inactive),1.03,0.95,0.819 (inactive),4.42,10800,13200
CC[C@@H]1OC(=O)C[C@@H](O)[C@H](C)[C@@H](O[C@@H]2O[C@H](C)[C@@H](O)[C@H](N(C)C)[C@H]2O)[C@@H](CCN2C[C@H](C)C[C@H](C)C2)C[C@@H](C)C(=O)/C=C/C(C)=C\[C@@H]1CO[C@@H]1O[C@H](C)[C@@H](O)[C@@H](OC)[C@H]1OC,64.4% (inactive),108%,0.98 (inactive),1.1,1.07,0.885 (inactive),3.65,12100,13600
CC(C)c1c(C(=O)c2ccccc2)c(-c2ccccc2)c(-c2ccc(F)cc2)n1CC[C@@H](O)C[C@@H](O)CC(=O)O,174% (inactive) and 44.6% (inactive),88% and 103%,0.86 (inactive),1.3,1.12,0.867 (inactive),3.4,9140,10500
C[N+](C)(C)CCOP(=O)([O-])OP(=O)(O)OC[C@H]1OC(n2ccc(N)nc2=O)[C@H](O)[C@@H]1O (stereo partly specified),169% (inactive) and 55.3% (inactive),92.4% and 97.3%,1.29 (inactive),0.95,1.22,0.9 (inactive),4.71,12600,14000
